# In the supplement of paper PMC4466140:
# Biological target: AgAbp1
# Experiment: SPOT peptide array binding signal intensity (averaged, normalized) (arbitrary units (background-subtracted, floor 0; scale differs between SH3 domains)); higher = stronger binding of the SH3 domain to the peptide
# Summary of the method: (§1)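 E. coli BL21(DE3) was used to express GST-fused SH3 domains from four yeast species, which were then purified on glutathione Sepharose. These were incubated at 10 μg/ml in TBS-based blocking buffer overnight at 4°C on cellulose membranes carrying synthetic 15-mer peptides, in which cysteines were replaced by serines. Binding signal is the replicate average of normalized, background-subtracted spot intensity, in arbitrary units that differ between domains.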
row,Binder,SPOT peptide array binding signal intensity
1,NFKRLLPRDPSEKSS,1

# Biological target: AgBbc1
# Experiment: as above
# Summary of the method: as §1
row,Binder,SPOT peptide array binding signal intensity
1,NFKRLLPRDPSEKSS,0.75

# Biological target: AgBem1-D1
# Experiment: as above
# Summary of the method: as §1
row,Binder,SPOT peptide array binding signal intensity
1,NFKRLLPRDPSEKSS,105

# Biological target: AgBzz1-D1
# Experiment: as above
# Summary of the method: as §1
row,Binder,SPOT peptide array binding signal intensity
1,NFKRLLPRDPSEKSS,6

# Biological target: AgBzz1-D2
# Experiment: as above
# Summary of the method: as §1
row,Binder,SPOT peptide array binding signal intensity
1,NFKRLLPRDPSEKSS,35

# Biological target: AgCyk3
# Experiment: as above
# Summary of the method: as §1
row,Binder,SPOT peptide array binding signal intensity
1,NFKRLLPRDPSEKSS,0.5

# Biological target: AgFus1
# Experiment: as above
# Summary of the method: as §1
row,Binder,SPOT peptide array binding signal intensity
1,NFKRLLPRDPSEKSS,311

# Biological target: AgHof1
# Experiment: as above
# Summary of the method: as §1
row,Binder,SPOT peptide array binding signal intensity
1,NFKRLLPRDPSEKSS,32

# Biological target: AgHse1
# Experiment: as above
# Summary of the method: as §1
row,Binder,SPOT peptide array binding signal intensity
1,NFKRLLPRDPSEKSS,2610

# Biological target: AgLsb1
# Experiment: as above
# Summary of the method: as §1
row,Binder,SPOT peptide array binding signal intensity
1,NFKRLLPRDPSEKSS,2.5

# Biological target: AgLsb4
# Experiment: as above
# Summary of the method: as §1
row,Binder,SPOT peptide array binding signal intensity
1,NFKRLLPRDPSEKSS,50

# Biological target: AgMyo5
# Experiment: as above
# Summary of the method: as §1
row,Binder,SPOT peptide array binding signal intensity
1,NFKRLLPRDPSEKSS,1

# Biological target: AgNbp2
# Experiment: as above
# Summary of the method: as §1
row,Binder,SPOT peptide array binding signal intensity
1,NFKRLLPRDPSEKSS,≤ 0

# Biological target: AgRvs167
# Experiment: as above
# Summary of the method: as §1
row,Binder,SPOT peptide array binding signal intensity
1,NFKRLLPRDPSEKSS,2

# Biological target: AgSho1
# Experiment: as above
# Summary of the method: as §1
row,Binder,SPOT peptide array binding signal intensity
1,NFKRLLPRDPSEKSS,99.5

# Biological target: AgSla1-D1-D2
# Experiment: as above
# Summary of the method: as §1
row,Binder,SPOT peptide array binding signal intensity
1,NFKRLLPRDPSEKSS,15.5

# Biological target: AgSla1-D3
# Experiment: as above
# Summary of the method: as §1
row,Binder,SPOT peptide array binding signal intensity
1,NFKRLLPRDPSEKSS,5.5

# Biological target: CaAbp1-D1
# Experiment: as above
# Summary of the method: as §1
row,Binder,SPOT peptide array binding signal intensity
1,NFKRLLPRDPSEKSS,126

# Biological target: CaAbp1-D2
# Experiment: as above
# Summary of the method: as §1
row,Binder,SPOT peptide array binding signal intensity
1,NFKRLLPRDPSEKSS,30

# Biological target: CaBbc1
# Experiment: as above
# Summary of the method: as §1
row,Binder,SPOT peptide array binding signal intensity
1,NFKRLLPRDPSEKSS,≤ 0

# Biological target: CaBem1-D1
# Experiment: as above
# Summary of the method: as §1
row,Binder,SPOT peptide array binding signal intensity
1,NFKRLLPRDPSEKSS,≤ 0

# Biological target: CaBzz1-D1
# Experiment: as above
# Summary of the method: as §1
row,Binder,SPOT peptide array binding signal intensity
1,NFKRLLPRDPSEKSS,≤ 0

# Biological target: CaBzz1-D2
# Experiment: as above
# Summary of the method: as §1
row,Binder,SPOT peptide array binding signal intensity
1,NFKRLLPRDPSEKSS,17.8

# Biological target: CaCyk3
# Experiment: as above
# Summary of the method: as §1
row,Binder,SPOT peptide array binding signal intensity
1,NFKRLLPRDPSEKSS,≤ 0

# Biological target: CaFus1
# Experiment: as above
# Summary of the method: as §1
row,Binder,SPOT peptide array binding signal intensity
1,NFKRLLPRDPSEKSS,970

# Biological target: CaHof1
# Experiment: as above
# Summary of the method: as §1
row,Binder,SPOT peptide array binding signal intensity
1,NFKRLLPRDPSEKSS,0.5

# Biological target: CaHse1
# Experiment: as above
# Summary of the method: as §1
row,Binder,SPOT peptide array binding signal intensity
1,NFKRLLPRDPSEKSS,81

# Biological target: CaLsb1
# Experiment: as above
# Summary of the method: as §1
row,Binder,SPOT peptide array binding signal intensity
1,NFKRLLPRDPSEKSS,0.5

# Biological target: CaLsb4
# Experiment: as above
# Summary of the method: as §1
row,Binder,SPOT peptide array binding signal intensity
1,NFKRLLPRDPSEKSS,≤ 0

# Biological target: CaMyo5
# Experiment: as above
# Summary of the method: as §1
row,Binder,SPOT peptide array binding signal intensity
1,NFKRLLPRDPSEKSS,7

# Biological target: CaNbp2
# Experiment: as above
# Summary of the method: as §1
row,Binder,SPOT peptide array binding signal intensity
1,NFKRLLPRDPSEKSS,286

# Biological target: CaRvs167
# Experiment: as above
# Summary of the method: as §1
row,Binder,SPOT peptide array binding signal intensity
1,NFKRLLPRDPSEKSS,6.33

# Biological target: CaRvs167-3
# Experiment: as above
# Summary of the method: as §1
row,Binder,SPOT peptide array binding signal intensity
1,NFKRLLPRDPSEKSS,31.5

# Biological target: CaSho1
# Experiment: as above
# Summary of the method: as §1
row,Binder,SPOT peptide array binding signal intensity
1,NFKRLLPRDPSEKSS,340

# Biological target: CaSla1-D1-D2
# Experiment: as above
# Summary of the method: as §1
row,Binder,SPOT peptide array binding signal intensity
1,NFKRLLPRDPSEKSS,≤ 0

# Biological target: CaSla1-D3
# Experiment: as above
# Summary of the method: as §1
row,Binder,SPOT peptide array binding signal intensity
1,NFKRLLPRDPSEKSS,1

# Biological target: ScAbp1
# Experiment: as above
# Summary of the method: as §1
row,Binder,SPOT peptide array binding signal intensity
1,NFKRLLPRDPSEKSS,66.5
